# Results published in the supplement of paper PMC4466236.
# The full ranking holds about 33,000 sequences; the median of “E-score (dimensionless, -0.5 to 0.5)” is about -0.058, and the highest 2% start at about 0.35. Many of the other results were omitted from the sample, so the highest values are more common in it than they were.
# Tested on: MvaT
# Assay: PBM 8-mer E-score (mean of HK and ME arrays) (E-score (dimensionless, -0.5 to 0.5)); higher = stronger relative binding preference
# Procedure: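 Protein binding microarray: GST-tagged full-length MvaT (P. aeruginosa PAO1) bound to two universal double-stranded 60-mer arrays (ME and HK), each with a constant 25-mer primer and a variable 35-mer region covering all 8-mers. The 8-mer E-score (rank-based, range -0.5 to 0.5, >0.45 = specific binding) is the mean of the two arrays.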
row,Sequence,PBM 8-mer E-score
1,CAAGCAGA,-0.0444
2,GAGGCCCA,-0.232
3,ATTAATAG,0.426
4,ACTATTTC,0.201
5,CAAATATA,0.433
6,TGATATAA,0.353
7,GCCTGTCC,-0.241
8,ATCACGGG,-0.203
9,ATTAATCG,0.336
10,AGCAAGAG,-0.0917
11,GGTGCGCA,-0.0657
12,AGATCTCC,-0.204
13,ACATTTTG,0.0944
14,CACTTATC,0.14
15,TATCTACA,0.17
16,CGGTTTCC,-0.194
17,AACAATTA,0.391
18,ATTACTCG,0.169
19,GTAAATTA,0.391
20,ACAATTTG,0.187
21,AACACACA,0.187
22,CCTGGCGC,-0.207
23,AAAATTAT,0.355
24,AGATAGAT,0.152
25,AGGGGCGA,-0.155
26,TAATTAAA,0.447

row,Sequence,PBM 8-mer E-score
1,ATAGTTAA,0.339
2,AACAATTC,0.27
3,ATATACAT,0.365
4,GCGTATAA,0.201
5,CAACATTA,0.293
6,AGTAATTC,0.144
7,AGTTAACA,0.348
8,ATTAACAG,0.334
9,AATATTCA,0.312
10,AATTACAT,0.327
11,CCTATCTC,0.0122
12,CTTCACTC,-0.239
13,AAATATTA,0.438
14,GGACGTTA,-0.103
15,CAAAATAA,0.343
16,GAAGCATA,0.00764
17,GATTAACC,0.0145
18,CCATATTC,0.161
19,AAATATGC,0.305
20,CTCCCTAA,-0.204
21,GGTATATA,0.355
22,TATATTGA,0.387
23,CACTATTA,0.357
24,AGTCTTAC,0.0995
25,AGCCAACA,0.0763
26,TAATTTAA,0.457

row,Sequence,PBM 8-mer E-score
1,CCCTTCAG,-0.27
2,ACATTGCC,0.0616
3,GTTATACA,0.281
4,GATTCTGA,-0.00658
5,GTACATTA,0.308
6,AACTATAA,0.382
7,GGGTAACC,-0.246
8,TAGAATAA,0.306
9,CTGTGTGC,0.0347
10,ATATTTAC,0.36
11,AGATTATG,0.189
12,CAGTTGAC,0.0902
13,CTGTATTA,0.36
14,ACACGTGT,-0.0859
15,ACTGATAA,0.209
16,AGTATAGA,0.0904
17,AATAAAAC,0.341
18,ATATATGA,0.439
19,CAATTCAC,0.0398
20,AAACAACA,0.214
21,AGGCTAAG,-0.0142
22,CTTTTGTC,0.0941
23,CTATAATA,0.42
24,AGGGGAGA,-0.145
25,AATGATTC,0.144
26,CCCTGATC,-0.224

row,Sequence,PBM 8-mer E-score
1,CTCATTAA,0.196
2,ACGCGGCG,-0.275
3,ATAATGCG,0.271
4,TGGTGCAA,0.0798
5,TTGATAAA,0.253
6,AATTAAGT,0.395
7,CTATATTA,0.454
8,ACGAGTAC,0.047
9,ATATAGTA,0.399
10,AACTCGTC,0.0126
11,ATGTTTAA,0.391
12,ATATAATC,0.415
13,AACTAGTG,0.19
14,CAAGCACG,-0.238
15,CGTTATAA,0.39
16,CTATAATC,0.295
17,AACTATAG,0.236
18,ATCCAAAA,0.1
19,TAAAATTA,0.288
20,GGCCAGAA,-0.026
21,GAATTACA,0.175
22,GGATATTA,0.332
23,GATCAATA,0.152
24,TAATATCA,0.421
25,CGGAGTTC,-0.106
26,AATTCGAC,-0.053

row,Sequence,PBM 8-mer E-score
1,AGCCTGTA,-0.00993
2,CTGTAATA,0.36
3,GGGACAGA,-0.12
4,ATGGAGTA,0.0119
5,CCATAATA,0.287
6,CAATGTAA,0.236
7,TAATATTA,0.474
8,ATTCCGGA,0.138
9,AGCCGCAA,-0.0521
10,GCAGTTCC,-0.18
11,AACATGTA,0.347
12,AGGCAGAA,-0.226
13,CCTGGTTC,-0.254
14,AAAGTATG,0.216
15,GCAAACAA,0.0823
16,ACATGTAC,0.243
17,GCAATAGA,0.127
18,CAGTTCAA,0.0238
19,TAATAGGA,0.222
20,ATTATACG,0.274
21,CCCGGCCC,-0.325
22,GAATTAGA,0.106
23,ATCTGTGA,-0.0144
24,GTACTATA,0.329
25,CATAAATG,0.112
26,ATAATATA,0.475

row,Sequence,PBM 8-mer E-score
1,CCAGGTCA,-0.141
2,CCAATGAA,-0.1
3,AATATGCA,0.264
4,CACATATG,0.196
5,GAAATAGA,0.158
6,ATTATTCA,0.328
7,GTCGTGAA,-0.22
8,GAGATTTA,0.0378
9,ATATTTTG,0.319
10,AGTCCGAG,-0.29
11,ATCACTCG,0.0455
12,GTTTAACA,0.281
13,ATAAAAAC,0.274
14,ACAAATAT,0.405
15,ATAAACTC,0.269
16,GTGATAAA,0.211
17,GCCTACGA,-0.271
18,CACGCATC,-0.154
19,CACTTCGC,-0.174
20,ATTTATCG,0.291
21,AATTGCAA,0.179
22,AATTATGT,0.366
23,AACTAGGA,0.0115
24,CGGGTTCC,-0.15
25,CGACAACA,0.0714
26,TAGTAAAA,0.315

row,Sequence,PBM 8-mer E-score
1,ACTTAATG,0.287
2,AGTAATAA,0.327
3,CATATTAG,0.305
4,CCCGTGCG,-0.273
5,GTAATATA,0.436
6,GTATATAA,0.401
7,GATATCAA,0.25
8,ATTAATCC,0.332
9,ACGAACGA,-0.115
10,GGAAATCA,-0.0787
11,AGTATTTA,0.33
12,ACTAATAT,0.407
13,AGATATCA,0.194
14,CTACCGCA,-0.134
15,TGTAAAAA,0.208
16,AATAATCG,0.309
17,AATATAAT,0.449
18,CCGAATAG,-0.0201
19,GCTATTAA,0.272
20,GGTATGAC,-0.144
21,ATAGTTTC,0.275
